# Measured values published in ChEMBL document CHEMBL4513216, “Probing the Open Global Health Chemical Diversity Library for Multistage-Active Starting Points for Next-Generation Antimalarials” (ACS Infect Dis, 2020).
# Hit rate of the full screen: of about 69,000 compounds, about 8,600 (12%) showed an effect of 50% or more. Shown is part of a subset that was picked to be rich in strong results.
# Tested on: Plasmodium berghei
# Assay: Screen against P. berghei liver stage (PbLuc), transformed with Luciferase, at 10uM
# Format: functional, HepG2
# Details: tested at 10 uM
row,Structure (SMILES),INHIBITION [%]
1,CN1CCC(N(C)C(=O)c2cnn(-c3cc(F)ccc3F)c2N)CC1,39.2
2,O=C(c1cccnc1)N1CCC2(CCN(C(=O)N3CCCC3)CC2)C1,61.1
3,Cc1nnc2n1CCN(Cc1csc(-c3ncccn3)n1)C2,26.4
4,CCCc1nc(CNC(=O)Cc2csc(C)n2)cs1,9.35
5,Cn1cc(CN2CCCC(CCc3c(F)cccc3F)C2)cn1 (stereo not given),30.5
6,Cn1cccc1C(O)CNS(=O)(=O)c1ccccc1Br (stereo not given),-29.2
7,CC(=O)Nc1nc(CS(=O)(=O)CCCc2ccccc2)cs1,-25.2
8,COc1ccc(CN(C)C(=O)CN2CC(n3cc(C)cn3)C2)cc1F,17.1
9,CC(NC(=O)CNS(C)(=O)=O)c1ccccc1Oc1ccccc1 (stereo not given),37.1
10,CCc1[nH]c2c(CNC(=O)C3CCC(=O)NC3)cc(C)cc2c1C (stereo not given),-8.75
11,CC(C)CN1CCC(c2nc3ccc(NC(C)C)cn3n2)CC1,30.3
12,Cc1nnc(N2CC[C@@H](OCC3CC3)[C@@H](Cc3ccccc3)C2)s1,92.5
13,N#CCCCOc1cccnc1NC(=O)CC1CCCCC1,20.9
14,CN1CCN(Cc2cccnc2)C2(CCN(c3ncc(F)cn3)C2)C1=O (stereo not given),-8.19
15,Cc1nnc(CN(Cc2ccc3c(c2)OCO3)C2CCC(C)CC2)o1 (stereo not given),-45.9
16,Cc1cccc(OC2CCN(C(=O)NCCn3ccnc3)CC2)c1C,-4.13
17,CN(CCCc1n[nH]c(N)c1C#N)C(=O)Nc1cc(Cl)cc(Cl)c1,63.7
18,c1ccc2c(c1)OCCCC2NCc1nnc2n1CCCCC2 (stereo not given),-0.55
19,Cc1cc(Oc2ccccc2)nc(C2CCN(CCO)CC2)n1,24.15
20,Cc1nc(CN2CCCC(CCc3ccccc3F)C2)c[nH]1 (stereo not given),57.6
21,CC(NC(=O)NCCCn1cccn1)c1ccncc1 (stereo not given),36.3
22,Cc1cnn(CC2CCCN2C(=O)c2cccc(F)c2F)c1 (stereo not given),-65.3
23,CSc1ccc(CN(CCO)C(=O)CCNC(C)=O)cc1,18.4
24,Cn1nc(C(=O)NC2CC2)cc1NC(=O)C1CC1,75.3
25,CC1CN(c2ncnc3c2cnn3C)CCN1c1nccs1 (stereo not given),5.91
26,CC(C)CCn1cc(C(C(=O)O)N2CCCN(C3CCCC3)CC2)cn1 (stereo not given),33.9
27,O=c1c(Cc2ccccc2)c(O)ccn1Cc1cccs1,-23.5
28,COc1ncccc1C(=O)N1CCCC1c1nc(-c2ccccc2)n[nH]1 (stereo not given),47.6
29,CN(Cc1cnccn1)C(=O)c1ccnc(OC2CCC2)c1,36.3
30,CCn1cc2c(n1)C(COCC1CC1)CN(c1ccc(C)nn1)C2 (stereo not given),41
